Inconclusive results are not listed. Unmarked numbers belong to inactive results. Active and inactive are the calls of the source. Calls follow the shape of the dose curve; as a rule, active = well fitted inhibition curve with a large enough effect in the repeat runs; inconclusive = weak or mixed curves, or effect the other way; inactive = no such curve, though single readings can be large or run the other way.
What follows are compounds tested against Androgen receptor (Homo sapiens) (UniProt P10275) (assay: qHTS assay to identify small molecule antagonists of the androgen receptor (AR) signaling pathway using the MDA cell line (AID 743042; also: nearly all actives have a fitted effect of over 55% in size)). Conditions: MDA-kb2 AR-luc, MMTV luciferase, R1881 antagonist, 16 h; series mostly up to 70.3 µM; activity change, negative = inhibition: at the top concentration.
Source text: U.S. Tox21 Program National Center for Advancing Translational Sciences [NCATS] NIH Chemical Genomics Center [NCGC] U.S. Environmental Protection Agency [EPA] National Institutes of Environmental Health Sciences [NIEHS] National Toxicology Program [NTP] U.S. Food and Drug Administration [FDA] Tox21 Assay Overview: Androgen receptor (AR), a nuclear hormone receptor, plays a critical role in AR-dependent prostate cancer and other androgen related diseases. Endocrine disrupting chemicals (EDCs) and their interactions with steroid hormone receptors like AR may cause disruption of normal endocrine function as well as interfere with metabolic homeostasis, reproduction, developmental and behavioral functions. To identify the compounds that inhibit AR signaling, MDA-kb2 AR-luc cell line (from ATCC, deposited by Wilson et al.) was used to screen the Tox21 10K compound library. MDA-kb2 AR-luc cell line is human breast carcinoma cell line that was stably transfected with a luciferase reporter gene under control of the MMTV promoter containing response elements for both androgen receptor (AR) and glucocorticoid receptor (GR).
Tox21 Assay Protocol Summary: MDA-kb2 cells were dispensed at 3,000 cells/4 uL/well of culture medium into white wall/solid-bottom 1536-well plates using a Multidrop Combi (ThermoFisher Scientific, Waltham, MA) dispenser. After the assay plates were incubated at a 37C and 0% CO2 for 5 hr, 23 nL of compounds dissolved in DMSO, positive controls or DMSO only was transferred to the assay plate by a Pintool station (Kalypsys, San Diego, CA), followed by addition of 1 uL of agonist (R1881) in culture medium using a Bioraptr Flying Reagent Dispenser (FRD) workstation (Beckman Coulter, Indianapolis, IN, USA). The plates were incubated at a 37C and 0% CO2 for 16 h. After 15.5 h incubation, 1uL of CellTiter-Fluor reagent (Promega, Madison, WI) was added using a Bioraptr FRD to each plate for measuring cytotoxicity. The fluorescence intensity was quantified on a ViewLux plate reader (PerkinElmer, Shelton, CT) following 30 min incubation at 37C and 0% CO2. For measuring luciferase reporter gene activity, 4 uL of ONE-Glo reagent (Promega) was added to each plate using a Bioraptr FRD and luminescence was quantified on a ViewLux (PerkinElmer) plate reader after 30 min incubation at room temperature.
% is scaled to controls: 0 for no effect and ±100 for the full control effect.

Sequence of Androgen receptor (Homo sapiens) (P10275 whole entry, looked up): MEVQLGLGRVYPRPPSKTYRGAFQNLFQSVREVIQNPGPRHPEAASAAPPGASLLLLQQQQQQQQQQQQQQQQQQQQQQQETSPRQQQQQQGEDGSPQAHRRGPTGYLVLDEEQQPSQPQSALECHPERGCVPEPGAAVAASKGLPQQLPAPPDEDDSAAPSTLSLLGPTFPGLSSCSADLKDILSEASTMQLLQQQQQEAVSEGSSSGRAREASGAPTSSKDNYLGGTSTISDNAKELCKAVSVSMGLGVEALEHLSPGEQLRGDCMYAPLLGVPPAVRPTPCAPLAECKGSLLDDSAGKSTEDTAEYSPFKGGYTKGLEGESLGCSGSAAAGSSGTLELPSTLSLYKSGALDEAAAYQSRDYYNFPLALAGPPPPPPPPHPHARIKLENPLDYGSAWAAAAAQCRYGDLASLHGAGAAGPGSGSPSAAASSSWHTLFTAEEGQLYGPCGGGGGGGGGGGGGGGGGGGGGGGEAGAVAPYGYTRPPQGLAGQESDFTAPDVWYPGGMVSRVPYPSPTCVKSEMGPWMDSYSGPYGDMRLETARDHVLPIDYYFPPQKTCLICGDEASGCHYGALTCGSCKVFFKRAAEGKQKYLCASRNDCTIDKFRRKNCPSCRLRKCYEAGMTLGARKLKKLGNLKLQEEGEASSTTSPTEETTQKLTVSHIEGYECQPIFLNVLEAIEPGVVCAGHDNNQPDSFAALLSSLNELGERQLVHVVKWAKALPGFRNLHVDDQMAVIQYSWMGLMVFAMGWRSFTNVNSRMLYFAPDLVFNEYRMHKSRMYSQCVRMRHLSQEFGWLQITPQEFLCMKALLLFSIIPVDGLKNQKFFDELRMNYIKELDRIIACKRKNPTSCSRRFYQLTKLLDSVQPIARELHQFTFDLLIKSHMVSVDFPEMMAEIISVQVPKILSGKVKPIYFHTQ

| SMILES | outcome | activity change, negative = inhibition |
| --- | --- | --- |
| c1cc2c3c(cccc3c1)CC2 | inactive |  |
| CCN(CC)c1ccccc1 | inactive |  |
| CCCN(CCC)c1c([N+](=O)[O-])cc(C(F)(F)F)cc1[N+](=O)[O-] | inactive |  |
| COCCl | inactive |  |
| O=c1ccc(=O)[nH][nH]1 | inactive |  |
| [N-]=[N+]=[N-] |  | -29% |
| C=C(C)CCl | inactive |  |
| Cc1[nH]c(=O)n(C(C)(C)C)c(=O)c1Cl | inactive |  |
| CCNc1nc(NC(C)C)nc(SC)n1 | inactive |  |
| c1ccc(-c2ccccc2)cc1 | inactive |  |
| O=c1[nH]c(=O)[nH]c(=O)[nH]1 | inactive |  |
| CCCCN(CC)C(=O)SCCC | inactive |  |
